# Screens: PubChem BioAssay, National Center for Advancing Translational Sciences (NCATS)
# KB-3-1 tox = qHTS assay for MDR1-selective chemotherapeutics: Primary screen using the parental adenocarcinoma cell KB-3-1. KB-3-1 viability, CellTiter-Glo ATP luminescence, 72 h. Potency, µM (highest dose often 46.1 µM), usual class: cytotoxic. actives 1.4% (n = 400,000). AID 1347075, 2019; further: nearly all actives have a fitted effect of over 60% in size
#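 Multi-concentration cytotoxicity screen in KB-3-1 cells grown in DMEM lacking phenol red with 10% FBS. After 72 h at 37 °C with compound, ATP-dependent luminescence was recorded.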
# HT1080NT lethal = qHTS for induction of synthetic lethality in tumor cells producing 2HG: qHTS for the HT-1080-NT fibrosarcoma cell line; HT-1080-NT fibrosarcoma viability, CellTiter-Glo ATP luminescence, 48 h; Potency, µM (series often up to 46.1 µM), without a hit: top-dose activity, negative = less viability, hits mostly cytotoxic; actives 1.6% (n = 360,000); AID 686970, 2013;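 further: NT is the 2HG producing partner of a matched IDH1 knockdown line; 0% = DMSO-treated cells and -100% = media-only wells without cells; nearly all actives have a fitted effect of over 55% in size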
#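 Luminescent CellTiter-Glo readout after 48 hours of compound exposure at 37 degrees C defined viability of HT-1080-NT cells. Activity was normalized to DMSO wells and cell-free media wells; concentration-response curves were fitted and assigned curve classes.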
# TDP1 cell noCPT = qHTS for Inhibitors of human tyrosyl-DNA phosphodiesterase 1 (TDP1): qHTS in cells in absence of CPT; DT40 Tdp1-/- hTDP1 cells, no CPT, ATP luminescence, 48 h; Potency, µM (series often up to 46.2 µM), without a hit: top-dose activity change, negative = growth inhibition, actives largely listed as inhibitors; actives 15% (n = 420,000); AID 686978, 2013; further: nearly all actives have a fitted effect of over 55% in size
#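 Chicken DT40 Tdp1-/- cells complemented with human TDP1, screened without camptothecin (DMSO vehicle only), 400 cells/well. Compounds pin-transferred, cells incubated at 37 °C for at least 48 hr. Growth read as ATP-dependent luminescence (CellTiter-Glo, 30 min at RT).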
# KB-V1 MDR tox = qHTS assay for MDR1-selective chemotherapeutics: Primary screen using the drug-selected MDR subline cells KB-V1; KB-V1 MDR cells viability, CellTiter-Glo, 72 h; AID 1347076, 2019; Potency, µM (series often up to 46.1 µM), usual class: cytotoxic; actives 3.4% (n = 400,000); further: nearly all actives have a fitted effect of over 60% in size
#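 KB-V1, DMEM (no phenol red) + 10% FBS; cpd pin-transferred, titration series; 72 h, 37 degrees C; CellTiter-Glo, luminescence. Data normalized, curve-fit.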
# HT1080 IDH1KD tx = qHTS for induction of synthetic lethality in tumor cells producing 2HG: qHTS for the HT-1080-IDH1KD cell line; HT-1080 IDH1 knockdown viability, ATP luminescence, 48 h; AID 686971, 2013; Potency, µM (highest dose often 46.1 µM), for the others: at the highest dose activity, negative = toxicity, hits mostly cytotoxic; actives 2% (n = 360,000);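 further: 0% = DMSO wells and -100% = cell-free medium wells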
#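 In this qHTS, HT-1080 cells depleted of IDH1 are exposed for 48 h at 37 °C to compound titrations. Toxicity is scored from CellTiter-Glo luminescence, with DMSO as full viability and medium alone as none.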
# DT40 TDP1 CPT = qHTS for Inhibitors of human tyrosyl-DNA phosphodiesterase 1 (TDP1): qHTS in cells in presence of CPT; chicken DT40 Tdp1-/-;hTDP1 cells + 20 nM CPT, ATP luminescence, 48 h; actives 12% (n = 420,000); Potency, µM (highest dose often 46.2 µM), without a hit: top-dose activity change, negative = growth inhibition, most hits filed as inhibitors; further: nearly all actives have a fitted effect of over 55% in size
#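 Chicken DT40 Tdp1-/- cells complemented with human TDP1, 400 cells/well, exposed to compounds plus 20 nM camptothecin for at least 48 h at 37 C; viability read as ATP content by CellTiter-Glo luminescence.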
# * hit, by the source's call; i = inactive; ? = inconclusive; nt = not tested or not shown. Compounds with a hit are over-represented: about 19% of the library has one in this group of screens. The call rests on the fitted dose curve; in most records, active means well fitted curve in the direction sought with a large enough effect; inconclusive means small, poorly fitted or top-dose-only effect, or another doubt; inactive means no such curve, though single readings can be large; an effect the other way counts as inactive or inconclusive. Unless noted, on the % scale 0 is the no-effect control and ±100 the full control effect; potency means the concentration at half of the fitted maximal effect.
SMILES,KB-3-1 tox,HT1080NT lethal,TDP1 cell noCPT,KB-V1 MDR tox,HT1080 IDH1KD tx,DT40 TDP1 CPT
Nc1ncnc2c1ncn2C1OC(CO)C2OC21 (configuration not stated),i,?,-16%,i,16%,-12%
CCc1nc(Sc2nc(C)cc(C)n2)c2oc3ccccc3c2n1,?,?,21µM*,16µM*,?,?
NC1(c2ccc(-c3nc4ccn5c(=O)[nH]nc5c4cc3-c3ccccc3)cc2)CCC1,i,nt,0.6µM*,i,nt,0.38µM*
Cc1cc(=O)n(CC(=O)Nc2ccc([N+](=O)[O-])cc2)c(-n2nc(C)cc2C)n1,i,nt,21µM*,?,nt,18µM*
CCOC(=O)c1sc(C)c2c1NC(C)(c1cccs1)NC2=O (configuration not stated),i,-28%,?,5.2µM*,?,?
Cc1ccc(OC(=O)CSc2nnc(CNC(=O)c3ccccc3)o2)cc1,i,nt,-9%,?,nt,-6%
COc1ccc(C(C)C)cc1S(=O)(=O)n1cnc(C)c1,i,?,23µM*,i,?,16µM*
c1ccc(Nc2nc(Nc3ccccc3)nc(N3CCNCC3)n2)cc1,i,23µM*,?,?,?,?
CC(=O)c1cn(Cc2ccccc2)c(=O)[nH]c1=O,i,23%,12%,i,13%,3%
O=S(=O)(NCCCN1CCOCC1)c1ccc(Cl)s1,?,11%,23µM*,i,0%,?
CCCCN(C(=O)c1ccc(-c2ccc([N+](=O)[O-])cc2)o1)c1c(N)n(CCCC)c(=O)[nH]c1=O,i,0%,16µM*,i,-5%,?
O=S1(=O)c2cccc3cccc(c23)N1CCCN1CCN(c2ccc(F)cc2)CC1,nt,nt,21µM*,nt,nt,?
CCOc1ccc(-c2nnc(SCC(=O)Nc3cc(C)ccc3OC)o2)cc1,i,nt,?,i,nt,?
CN1CCN(c2ncc3nc(-c4cn(C)c5ccccc45)c(=O)n(Cc4cccs4)c3n2)CC1,nt,nt,0.37µM*,nt,nt,1.6µM*
COc1ccc(CCNC(=O)CCNC(=O)N2CC(=O)Nc3ccccc32)cc1,i,3%,-1%,i,9%,?
CCOC(=O)[C@]12CCCC=C1N(CCC1=CCCCC1)C(=O)[C@H](CC(=O)NCc1ccc(OC)c(OC)c1)C2,i,-14%,15µM*,?,-11%,15µM*
COc1cccc(C2=NOC(C(=O)NCc3cccnc3)C2)c1 (configuration not stated),i,-4%,?,i,-3%,-18%
Cc1cccc(N2C(=O)C(Oc3ccc(Cl)cc3Cl)C2C(=O)O)c1C (configuration not stated),i,12%,?,i,14%,?
CSc1nnc(NC(=O)c2nc(S(=O)(=O)Cc3ccccc3)ncc2Cl)s1,18µM*,21µM*,16µM*,?,23µM*,12µM*
CCOc1ccccc1NC(=O)Cn1c(=O)oc2cc(S(=O)(=O)NCc3ccccc3)ccc21,i,nt,?,i,nt,13µM*
CC(=O)Oc1cccc(N2C(=O)C3C4C=CC(C4=C(C)C)C3C2=O)c1 (configuration not stated),i,-13%,?,i,-1%,?
COC(=O)c1scc(C)c1NC(=O)c1ccc(Cl)cc1,i,1%,?,i,0%,-8%
COc1cc(-c2noc(C3CCCN(C(=O)c4c(F)cccc4F)C3)n2)cc(OC)c1OC (configuration not stated),i,2%,21µM*,i,1%,?
CCCN1CNc2c(c(=O)[nH]c(=S)n2CCc2cccc(OC)c2)C1,nt,11%,?,nt,4%,-5%
COc1ccc(CNC(=O)Cc2coc3ccc(C)cc23)cc1,i,nt,-20%,i,nt,-5%
Cc1ccc(OCC(=O)Nc2ccc(OCc3cc(=O)n4ccsc4n3)cc2)cc1,i,nt,-16%,i,nt,1%
Cc1ccc(CS(=O)(=O)c2ccccc2-c2nnc(-c3ccc(Cl)cc3)o2)cc1,?,-15%,18µM*,?,-19%,?
COCCNc1nc(Oc2cncc(Cl)c2)c2sccc2n1,i,-6%,?,i,-9%,?
